Source: PubChem BioAssay
Hits are enriched below; roughly 32% of the tested compounds scored in any of these assays.
CYP2C19 activ = activators of human cytochrome P450 2C19; activation factor at 5 µM; P33261; 96,000 tested, under 10 active; AID 1025; recombinant CYP2C19, luciferin-H EGE luminescence; active compounds read high; 0 = fully inhibited enzyme, 1 = untreated enzyme;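 active = activation factor of at least 2 at 5 µM in the primary screen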;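 also: 0 = wells with 2.5 mM tranylcypromine and 1 = vehicle-only wells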
CYP2C19 inhib = inhibitors of human CYP2C19; inhibition, % at 5 µM; 21% of 96,000 active; P33261; CYP2C19 Supersomes, luciferin-H EGE luminescence, 30 min;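 active = CYP2C19 inhibition above a set limit at 5 µM in the primary screen, cut at about 50% in these data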;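 also: plate controls were negative control wells for no effect and 2.5 mM tranylcypromine positive control for full effect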
CYP2C9 activ = increases human cytochrome P450 2C9 activity; recombinant CYP2C9, luciferin-H conversion, luminescence; active compounds read high; factor 1 = untreated enzyme, 0 = blocked; P11712; 1.4% of 96,000 active; activation factor at 5 µM;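 active = activation factor of 2 or more for CYP2C9 at a 5 µM dose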;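 also: 0 = sulfaphenazole-blocked wells and 1 = vehicle-only wells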
Target sequence (P11712 whole entry, looked up): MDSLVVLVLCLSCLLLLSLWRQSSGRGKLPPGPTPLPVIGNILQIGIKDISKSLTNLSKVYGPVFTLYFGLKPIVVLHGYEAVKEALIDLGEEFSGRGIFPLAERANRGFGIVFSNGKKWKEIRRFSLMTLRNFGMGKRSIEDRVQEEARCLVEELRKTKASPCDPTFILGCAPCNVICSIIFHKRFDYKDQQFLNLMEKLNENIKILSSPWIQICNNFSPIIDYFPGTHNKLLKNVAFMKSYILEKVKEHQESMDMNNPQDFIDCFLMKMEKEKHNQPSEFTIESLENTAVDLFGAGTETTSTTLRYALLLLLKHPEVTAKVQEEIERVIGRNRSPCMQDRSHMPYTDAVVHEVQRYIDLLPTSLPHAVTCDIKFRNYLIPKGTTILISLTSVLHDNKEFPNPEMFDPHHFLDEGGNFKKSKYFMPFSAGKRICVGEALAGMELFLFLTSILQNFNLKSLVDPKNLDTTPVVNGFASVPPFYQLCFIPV
PostGolgi ctrl = growth of the yeast control strain, post-Golgi counter-screen. efflux-deficient yeast background strain, growth absorbance A615, 16 h. inhibition, % at 10 µM. 5% of 98,000 active
PostGolgi yeast = growth inhibition of a yeast mutant, post-Golgi transport screen. post-Golgi transport phenotypic cell assay. inhibition, % at 10 µM. 0.9% of 98,000 active;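 also: yeast cells grown in 1536-well plates; yeast grown about 18 h at 30C before absorbance read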
CYP2C9 inhib = blocks human cytochrome P450 2C9; P11712; CYP2C9 Supersomes, luciferin-H conversion, luminescence; inhibition, % at 5 µM; 20% of 96,000 active; AID 777;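 active = blocking of liver enzyme CYP2C9 beyond about 50% at 5 µM, limit read from the data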
The depositor's hits bear a star. Rule as the data show it, unless noted: active = inhibition above about 30%; inactive = the rest.

How did CCc1ccc(-c2ccc(C(=O)C(F)(F)F)[nH]2)cc1 do in these assays?
CYP2C19 activ: 0.9; CYP2C19 inhib: 11; CYP2C9 activ: 0.9; PostGolgi ctrl: -3; PostGolgi yeast: -5; CYP2C9 inhib: 10

How did COc1ccc(C2C(C#N)=C(/N=C/N3CCN(C)CC3)OC3=C2C(=O)CC(C)(C)C3)cc1 (stereo not given) do in these assays?
CYP2C19 activ: 0.5; CYP2C19 inhib: 51*; CYP2C9 activ: 0.5; PostGolgi ctrl: 10; PostGolgi yeast: 3; CYP2C9 inhib: 53*

How did COc1cccc(C(=O)N2CCSC2=S)c1 do in these assays?
CYP2C19 activ: 0.4; CYP2C19 inhib: 62*; CYP2C9 activ: 1.3; PostGolgi ctrl: 22; PostGolgi yeast: -13; CYP2C9 inhib: -26

Results for COc1cc(C2NC(C(=O)O)CS2)ccc1OCc1ccccc1C#N (stereo not given) ?
CYP2C19 activ: 0.4; CYP2C19 inhib: 59*; CYP2C9 activ: 0.7; PostGolgi ctrl: 9; PostGolgi yeast: -8; CYP2C9 inhib: 27

How did CC1CC(=O)Nc2ccccc2S1(=O)=O (stereo not given) do in these assays?
CYP2C19 activ: 0.9; CYP2C19 inhib: 9; CYP2C9 activ: 1.2; PostGolgi ctrl: 0; PostGolgi yeast: 10; CYP2C9 inhib: -20

How did COc1ccc(OC)c(C(C)NC=O)c1 (stereo not given) do in these assays?
CYP2C19 activ: 1; CYP2C19 inhib: -4; CYP2C9 activ: 1.1; PostGolgi ctrl: 39*; PostGolgi yeast: 4; CYP2C9 inhib: -9

How did CC(C)C(NS(=O)(=O)c1cccc2nsnc12)C(=O)N1CCc2ccccc2C1 (stereo not given) do in these assays?
CYP2C19 activ: 0.8; CYP2C19 inhib: 24; CYP2C9 activ: 0.6; PostGolgi ctrl: 26; PostGolgi yeast: 12; CYP2C9 inhib: 41

How did C=CCn1c(Cc2csc(N)n2)nnc1SCc1ccc(C(=O)OC)cc1 do in these assays?
CYP2C19 activ: 0.1; CYP2C19 inhib: 94*; CYP2C9 activ: 0.3; PostGolgi ctrl: 7; PostGolgi yeast: 2; CYP2C9 inhib: 73*

What do the screens show for `COc1ccc(N2Cc3cccc(C(=O)N4CCOCC4)c3C2=O)cc1`?
CYP2C19 activ: 1.1; CYP2C19 inhib: -5; CYP2C9 activ: 0.9; PostGolgi ctrl: 11; PostGolgi yeast: -4; CYP2C9 inhib: 8

What do the screens show for `CC(=O)c1ccc(-n2nnnc2SCC(=O)NNC(=O)c2ccco2)cc1`?
CYP2C19 activ: 1; CYP2C19 inhib: -2; CYP2C9 activ: 1; PostGolgi ctrl: 43*; PostGolgi yeast: 6; CYP2C9 inhib: -4

Results for CCCn1c(=O)c(C(=O)Nc2nnc(CC)s2)c(O)c2ccccc21 ?
CYP2C19 activ: 1.1; CYP2C19 inhib: -12; CYP2C9 activ: 0.8; CYP2C9 inhib: 17

What do the screens show for `C#CC(=O)N(c1cccc(OC)c1)C(C(=O)NC1CCCC1)c1cccs1` (stereo not given)?
CYP2C19 activ: 0.4; CYP2C19 inhib: 57*; CYP2C9 activ: 0.8; PostGolgi ctrl: 21; PostGolgi yeast: -2; CYP2C9 inhib: 24

How did CCN(CC)S(=O)(=O)c1cc(NC(=O)COC(=O)CCc2nc3ccccc3s2)ccc1C do in these assays?
CYP2C19 activ: 0.8; CYP2C19 inhib: 16; CYP2C9 activ: 1.6; PostGolgi ctrl: 7; PostGolgi yeast: 4; CYP2C9 inhib: -57

How did CCn1cc(CNC(=O)c2cc(Cl)ccc2OC)c(C)n1 do in these assays?
CYP2C19 activ: 0.5; CYP2C19 inhib: 47; CYP2C9 activ: 1.6; PostGolgi ctrl: 3; PostGolgi yeast: -5; CYP2C9 inhib: -64

Results for Cc1ccc2nc(NC(=O)C3CCCN(S(=O)(=O)c4cnc[nH]4)C3)sc2c1 (stereo not given) ?
CYP2C19 activ: 0.7; CYP2C19 inhib: 26; CYP2C9 activ: 0.5; PostGolgi ctrl: -5; PostGolgi yeast: 0; CYP2C9 inhib: 51*

How did COC(=O)c1sccc1-c1ccc(/C=N/OC(=O)c2ccccc2)o1 do in these assays?
CYP2C19 activ: 1; CYP2C19 inhib: 5; CYP2C9 activ: 0.8; PostGolgi ctrl: 16; PostGolgi yeast: 4; CYP2C9 inhib: 18
